ELG1 repair inh: inhibitors of ELG1-dependent DNA repair in HEK293T cells. Potency, µM (titrated, usually from 46.1 µM), inactives show at the top dose activity change, negative = inhibition, most hits filed as inhibitors. HEK293T ELG1-luciferase reporter, luminescence, 16 h; DNA damage induced by 5-fluorouridine. actives 2.3% (n = 330,000); note: potency is the fitted concentration of half-maximal effect; nearly all actives have a fitted effect of over 55% in size
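DMSO vehicle served as the neutral condition. Each well held 2,000 cells given 5-fluorouridine plus compound; after 16 hr at 37 °C/5% CO2, ONE-Glo was added and luciferase measured 30 min later.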
IL1B secr inh: inflammasome signaling inhibition, IL-1 beta readout | THP-1 LPS/ATP IL-1B secretion, AlphaLISA, 16 h; hits give low values | activity change, % at 57.5 µM | actives 4.7% (n = 360,000); in the data active = activity change below about -50%; inconclusive = mostly about -30% to -49%
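Secreted IL-1B measured by AlphaLISA bead assay after 16 h compound exposure of THP-1 cells; compounds (final up to 57.5 uM) added 1 h before LPS (250 ng/mL) and ATP (1.25 mM) stimulation; lower signal means less secretion.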
RORgamma inh: inhibitors of mouse ROR gamma transcriptional activity. P51450. Potency, µM (top dose mostly 53.6 µM), inactives show top-dose activity change, negative = inhibition, hits mostly inhibitors. AID 2551. actives 5.4% (n = 310,000). Drosophila S2 Gal4-RORgamma UAS-luciferase reporter, 20 h; note: potency is the fitted concentration of half-maximal effect; nearly all actives have a fitted effect of over 60% in size
Target sequence (P51450 whole entry, looked up, the tested form may be a part): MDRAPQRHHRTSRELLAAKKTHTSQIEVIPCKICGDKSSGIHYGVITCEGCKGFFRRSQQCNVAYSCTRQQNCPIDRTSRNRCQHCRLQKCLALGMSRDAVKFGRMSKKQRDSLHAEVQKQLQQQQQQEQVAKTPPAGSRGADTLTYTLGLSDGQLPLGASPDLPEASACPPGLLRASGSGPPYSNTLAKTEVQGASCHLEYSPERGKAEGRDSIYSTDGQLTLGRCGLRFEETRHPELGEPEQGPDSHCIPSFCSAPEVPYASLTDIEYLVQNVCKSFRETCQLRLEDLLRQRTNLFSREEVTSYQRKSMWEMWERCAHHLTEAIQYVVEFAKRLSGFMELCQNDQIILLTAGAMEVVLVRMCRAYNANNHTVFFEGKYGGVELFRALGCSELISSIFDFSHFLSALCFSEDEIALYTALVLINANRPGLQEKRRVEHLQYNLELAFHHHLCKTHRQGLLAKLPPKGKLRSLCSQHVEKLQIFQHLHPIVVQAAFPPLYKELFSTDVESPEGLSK
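Drosophila S2 cells stably expressing Gal4-DBD/mouse RORγ fusion under metallothionein promoter plus UAS-luciferase; compound 1 h, then 700 uM CuSO4 induction for 20 h at ambient temperature; inhibition read as reduced luminescence.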
Gal4-VP16 FLuc: Gal4-VP16 reporter inhibition counter-screen. Potency, µM (top dose mostly 53.6 µM), for inactives: at the highest dose activity, negative = inhibition, usual class: inhibitors. actives 3.5% (n = 310,000). Drosophila S2 Gal4-VP16 UAS-luciferase, luminescence, 20 h;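 note: Gal4-VP16 expression switched on by copper sulfate through the metallothionein promoter; potency is the fitted concentration of half-maximal effect; nearly all actives have a fitted effect of over 50% in size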
DT40 TDP1 no CPT: qHTS for Inhibitors of human tyrosyl-DNA phosphodiesterase 1 (TDP1): qHTS in cells in absence of CPT; DT40 Tdp1-/- hTDP1 cells, no CPT, ATP luminescence, 48 h; Potency, µM (titrated, usually from 46.2 µM), for the others: at the highest dose activity change, negative = growth inhibition, hits mostly inhibitors; actives 15% (n = 420,000); note: potency is the fitted concentration of half-maximal effect; nearly all actives have a fitted effect of over 55% in size
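Cells were dispensed at 400 per well, compounds added by pin tool, plates incubated ≥48 hr at 37 °C, then CellTiter-Glo added for 30 min at room temperature before luminescence reading. Line: DT40 Tdp1-/- complemented with hTDP1; camptothecin omitted.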
TDP1 cell CPT: growth inhibition of DT40 Tdp1-/-;hTDP1 cells with camptothecin (screen for TDP1 inhibitors); chicken DT40 Tdp1-/-;hTDP1 cells + 20 nM CPT, ATP luminescence, 48 h; actives 12% (n = 420,000); AID 686979; Potency, µM (titrated, usually from 46.2 µM), without a hit: at the highest dose activity change, negative = growth inhibition, usual class: inhibitors; note: potency is the fitted concentration of half-maximal effect; nearly all actives have a fitted effect of over 55% in size
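Chicken DT40 Tdp1-/- cells stably complemented with human TDP1 were seeded at 400 cells/well in medium containing 20 nM camptothecin, exposed to pin-transferred compounds, and grown at 37 °C for at least 48 hr. Viability was read as ATP luminescence.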
* marks the source's active call; other numbers are inactive results; u = inconclusive; x = no result given; [ ] = another dose, or the depositor's remark. Compounds with a hit are over-represented: about 21% of the library has one in this group of screens. Unless noted, calls come from the whole dose curve; as a rule, active = well fitted curve in the direction sought with a large enough effect; inconclusive = small, poorly fitted or top-dose-only effect, or another doubt; inactive = no such curve, though single readings can be large; an effect the other way counts as inactive or inconclusive. % is set by controls: 0 for no effect and ±100 for the full control effect.

SMILES	ELG1 repair inh	IL1B secr inh	RORgamma inh	Gal4-VP16 FLuc	DT40 TDP1 no CPT	TDP1 cell CPT
COc1cc(C2c3cc4c(cc3OC(NCc3ccccc3)C2C)OCO4)cc(OC)c1OC (stereo not drawn)	x	15	x	x	1.5µM*	1.2µM*
O=C(CSc1nnnn1-c1ccc(Cl)cc1)Nc1cccnc1Cl	0%	8	u	u	u	23µM*
COc1ccc(Cc2c(-c3cccc(Cl)c3)nc3ccc(Cl)cn23)c(C)c1	x	0	x	x	u	26µM*
CC1(C(=O)NCc2ccco2)CCN1C(=O)C1(c2ccccc2)CC1 (stereo not drawn)	x	-107*	x	x	5.2µM*	4.6µM*
CC(=O)Nc1ccc(S(=O)(=O)N(C)CC(=O)OC2CCCCC2=O)cc1 (stereo not drawn)	17%	18	x	x	-4%	-2%
COC(=O)[C@@H]1C[C@]2(OC(=O)c3ccccc3)C=CC(=O)C[C@@H]2N1C(=O)OCc1ccccc1	15µM*	-107*	u	u	7.3µM*	6.5µM*
CN(Cc1ccccc1)C(=O)c1ccccc1Br	-15%	-3	9%	1%	2%	7%
Cc1ccc(OCc2cc(C(=O)N3CCN(C4CCCCC4)CC3)no2)cc1C	u	8	u	-7%	u	16µM*
Cc1ccc(S(=O)(=O)N2CCN(C(=O)COC(=O)C3CCC3)CC2)cc1	9%	17	x	x	-12%	7%
CC(C)c1ccc(OCc2nc(-c3ccccn3)no2)c(Br)c1	u	-54*	-42%	-27%	-27%	-15%
CNc1ncnc2ccc(-c3ccccc3C#N)cc12	x	x	-1%	6%	-4%	u
CC(C)COc1ccc(-c2nn(-c3ccccc3)cc2CO)cc1	-13%	-11	-12%	-23%	u	21µM*
O=S(=O)(CCN1CCN(C(c2ccccc2)c2ccccc2)CC1)C(F)(F)F	11%	-18	u	16µM*	18µM*	7.3µM*
CCCN(CCC)CCCNC(=O)c1sc2nc3n(c(=O)c2c1C)CCC3	x	x	x	x	-11%	6%
Clc1cccc(CN2CCCCCC2)c1Cl	6%	1	-26%	-6%	u	-16%
COc1ccccc1NC(=O)c1cnc(SC)nc1	u	9	15%[1.91 µM]	12%	2%	12%
Cc1ccc(Nc2c(N)c(=O)oc3ccccc23)cc1	-6%	1	u	-25%	26µM*	u
O=C(CSc1nc2c(sc3ccccc32)c(=O)n1CCCN1CCCC1)NCc1ccccc1	7%	-100*	-13%	-12%	u	-62%
CCc1c(-c2ccccc2OC)ncn1Cc1cccc(-c2ccccc2)c1	x	-53*	x	x	0.52µM*	0.65µM*
CC(C)C(=O)Nc1nnc(S(=O)(=O)N(C)c2ccc(Cl)cc2)s1	-5%	-11	-3%	-8%	-17%	-3%
CC(=O)c1ccc(N2CCN(C(=O)CCCn3c(=O)[nH]c4ccc(Br)cc4c3=O)CC2)cc1	18µM*	-30	u	-9%	13µM*	15µM*
CCOc1ccc(NC(=O)[C@@H](c2ccccc2)N2Cc3ccccc3C2=O)cc1	x	x	x	x	u	-8%
CC(=O)c1ccc(Nc2nc(C(N)Cc3ccc(Cl)cc3)cs2)cc1 (stereo not drawn)	x	-54*	x	x	u	18µM*
COc1ccccc1-c1ncn(Cc2cccc(-c3ccccc3)c2)c1CC(C)C	x	-91*	x	x	18µM*	21µM*
CCN(C(=O)c1cc(S(=O)(=O)N2CCCCC2)c[nH]1)c1ccc(OC)cc1	u	-9	-2%	3%	23µM*	9.2µM*
SMILES	ELG1 repair inh	IL1B secr inh	RORgamma inh	Gal4-VP16 FLuc	DT40 TDP1 no CPT	TDP1 cell CPT
COc1cccc(C2C(C(=O)Nc3ccccc3)=C(C)Nc3nc(-c4ccccc4)nn32)c1OC (stereo not drawn)	x	x	x	x	u	16µM*
NC(=NC(=O)c1ccc(Cl)cc1)N1N=CCC1c1ccccc1 (stereo not drawn)	u	-27	-3%	1%	u	2%
OCC[C@@H]1C[C@H](O)[C@@H](O)[C@@]2(OCc3cc(C(F)(F)F)ccc32)O1	x	5	x	x	-18%	-3%
COc1ccc(NC(=O)c2ccc(NC(=O)CCS(=O)(=O)c3cccs3)cc2)cc1OC	x	x	x	x	u	-26%
CC(C)C[C@H](NC(=O)c1[nH]cnc1C(=O)N[C@@H](Cc1ccccc1)C(=O)OCc1ccccc1)C(=O)OC(C)(C)C	13%	3	5.6µM*	16µM*	21µM*	21µM*
CC(=O)c1cccc(NC(=S)NCCc2ccc(F)cc2)c1	u	-10	u	-14%	u	-18%
COc1ccccc1CNC(=O)CCS(=O)(=O)c1ccc2c(c1)oc(=O)n2C	x	x	x	x	-15%	-18%
CC(C)(C)c1ccc(C(=O)N2CCOC23CCCCC3)cc1	x	32	x	x	13µM*	15µM*
COc1ccccc1-c1nc2c(c(SCc3ccc(F)cc3Cl)n1)Cc1c(CO)cnc(C)c1O2	x	x	x	x	-5%	1%
CCN1CCN(CCCNC(=O)c2cnn(-c3ccccc3Cl)c2C2CCN(C(=O)OC(C)(C)C)CC2)CC1	x	x	x	x	-29%	u
O=C(COC(=O)c1cnccn1)c1ccc(Cl)c([N+](=O)[O-])c1	-3%	-60*	-10%	-19%	u	u
Cc1cc(NC(=S)Nc2ccccc2)ccc1Br	9%	5	10µM*	u	-13%	-8%
CCOC(=O)c1c(-c2ccccc2)csc1NC(=O)/C(C#N)=C\c1ccc(O)c(OC)c1	x	-8	x	x	u	u
COc1ccc(Br)cc1/C=N/n1c(COc2ccccc2)n[nH]c1=S	9%	9	u	0%	20%	10%
C[C@H](O)[C@@H]1C(=O)N2CCc3ccc(-c4ccccc4)cc3[C@@H]2C[C@@H]1N(C)C(=O)c1ccc(C#N)cc1	x	-16	x	x	u	u
CCCn1c(=S)[nH]c2cc(C(=O)N3CCN(c4ccc(F)cc4)CC3)ccc2c1=O	x	14	x	x	-8%	u
FC(F)(F)Oc1ccc(NC(=S)Nc2ccccc2N2CCOCC2)cc1	u	21	7.9µM*	u	16µM*	u
Cc1c(CCOC(=O)c2ccc(N3CCOCC3)c([N+](=O)[O-])c2)sc[n+]1CC#N	5%	-102*	23%	-5%	2.6µM*	4.6µM*
